Compound activity deposited in PubChem by several laboratories.
Hits are enriched below; roughly 5.3% of the tested compounds scored in any of these assays.
SUMO Mot1 rescue = blocks SUMOylation pathway, rescuing yeast Mot1-301 growth | 320,000 tested, 1% active | growth rescue, % at 18.8 µM | S. cerevisiae Mot1-301 growth rescue, ATP luminescence, 38.5C; percent above DMSO median, 100 means doubled;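 active means every valid replicate shows activation above 250% relative to neutral control wells; inactive means the rest, any valid replicate at or below 250%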;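 further: OY570 slx delta 5 strain wells were the positive control but not used for scaling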
M18AAP inhibitor = PfM18AAP enzyme inhibition; inhibition, % at 7.35 µM; 290,000 tested, 1.2% active; AID 1822; recombinant PfM18AAP, H-Glu-NHMec fluorogenic cleavage;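 active means inhibition above the campaign mean inhibition over all tested compounds plus 3 SD, cut at about 28% in these data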;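 further: 0% = plate median of test compound wells and 100% = 2 mM ZnCl2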
ALR H2O2 inh = blocks human ALR sulfhydryl oxidase activity; inhibition, % (concentration not given with the values); P55789; purified ALR, DTT oxidation, H2O2 HRP-luminol luminescence; AID 485317; 290,000 tested, 3.8% active;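 active means mean replicate inhibition above about 79%, with every replicate also reaching it, limit read from the data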
Target sequence (P55789 whole entry, looked up): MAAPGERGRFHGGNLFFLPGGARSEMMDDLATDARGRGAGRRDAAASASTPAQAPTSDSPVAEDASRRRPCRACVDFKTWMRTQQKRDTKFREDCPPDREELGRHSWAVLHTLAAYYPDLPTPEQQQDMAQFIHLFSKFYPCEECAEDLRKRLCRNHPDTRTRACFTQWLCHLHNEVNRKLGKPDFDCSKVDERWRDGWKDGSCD
HIF act = HIF pathway transcriptional activation | U2OS HRE-luciferase reporter, luminescence; normalized: DMSO 0%, desferrioxamine 100% | AID 1910 | activation, % at 7.5 µM (by protocol) | 300,000 tested, 0.32% active;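 active means mean activation of at least 10% of the iron chelator positive control signal, with at least half of replicates also reaching 10%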
Numbers without * were called inactive.

How did COc1ccc2[nH]c(C(=O)O)c(NS(=O)(=O)c3ccc(OC)c(OC)c3)c2c1 do in these assays?
SUMO Mot1 rescue: 4; M18AAP inhibitor: -17; HIF act: -1

Results for O=C(CSc1nnc(CNC(=O)c2cccs2)o1)Nc1ccc(Br)cc1 ?
SUMO Mot1 rescue: 16; M18AAP inhibitor: 0; ALR H2O2 inh: -1; HIF act: 1

How did CCOc1ccc(/C=N/NC(=O)c2[nH]ncc2Br)c(O)c1 do in these assays?
SUMO Mot1 rescue: -15; M18AAP inhibitor: 7; ALR H2O2 inh: 5; HIF act: 23*

Results for O=c1[nH]c2ccc(NCc3ccc(F)cc3)cc2[nH]1 ?
SUMO Mot1 rescue: 6; M18AAP inhibitor: -113; ALR H2O2 inh: 100*; HIF act: 0

How did CN(C)c1ccc(/C=N/n2c(-c3ccccc3Br)n[nH]c2=S)cc1 do in these assays?
SUMO Mot1 rescue: 6; M18AAP inhibitor: 20; ALR H2O2 inh: 96*; HIF act: 0

Results for CCC(=O)Nc1cccc(-c2cnc3ccccc3n2)c1 ?
M18AAP inhibitor: -6; ALR H2O2 inh: 88*; HIF act: 5

What do the screens show for `COc1cc(/C=N/n2c(C)nc3ccccc3c2=O)cc(OC)c1O`?
SUMO Mot1 rescue: -3; M18AAP inhibitor: 7; HIF act: 1

What do the screens show for `COc1ccc(S(=O)(=O)N(C)C)cc1NC(=O)CSC(C)C(=O)Nc1cc(C)on1` (configuration not stated)?
SUMO Mot1 rescue: -7

How did CCOc1cc(/C=N/NC(=O)CCn2nc(C)cc2C)ccc1O do in these assays?
SUMO Mot1 rescue: -3; M18AAP inhibitor: 17; ALR H2O2 inh: 99*; HIF act: 0

How did COC(=O)C1=C2SC(C)C(=O)N2C(N)=C(C#N)C1c1ccc(OC)c(OC)c1 (configuration not stated) do in these assays?
SUMO Mot1 rescue: 315; M18AAP inhibitor: 30*; ALR H2O2 inh: 15; HIF act: 1

Results for CN(Cc1ccccc1)c1ncc(C=O)s1 ?
SUMO Mot1 rescue: 3; M18AAP inhibitor: 0; ALR H2O2 inh: -6; HIF act: 0

What do the screens show for `COC1c2ccccc2C(=O)N1CCc1ccc(Cl)cc1` (configuration not stated)?
SUMO Mot1 rescue: 248; M18AAP inhibitor: 2; ALR H2O2 inh: -9; HIF act: 2

What do the screens show for `COc1cc2ncnc(NCc3ccc(F)cc3)c2cc1OC`?
SUMO Mot1 rescue: 3; M18AAP inhibitor: -11; ALR H2O2 inh: -1; HIF act: 0

How did O=C(NC(=S)Nc1ccc2[nH]c(=O)[nH]c2c1)c1ccccc1Cl do in these assays?
SUMO Mot1 rescue: -1; M18AAP inhibitor: 8; HIF act: 0

How did COC(CNC(=O)CSCc1nc(-c2ccc(SC)cc2)oc1C)OC do in these assays?
SUMO Mot1 rescue: -1; M18AAP inhibitor: -4; ALR H2O2 inh: 99*; HIF act: 0

Results for CCN(CC)c1ccc2c(c1)oc(=O)c1c(Cl)cc(=O)oc12 ?
SUMO Mot1 rescue: 30; M18AAP inhibitor: -1; ALR H2O2 inh: 97*; HIF act: -1

How did COc1ccc(NC(=O)CC2Nc3cccc4cccc(c34)NC2=O)cc1 (configuration not stated) do in these assays?
M18AAP inhibitor: 18; ALR H2O2 inh: 100*; HIF act: -1

How did O=C(C(=O)N1CCCCCC1)c1c[nH]c2ccccc12 do in these assays?
SUMO Mot1 rescue: 47; M18AAP inhibitor: 3; ALR H2O2 inh: 1; HIF act: 1

What do the screens show for `O=[N+]([O-])c1ccc(S(=O)(=O)Nc2nnc(C(F)(F)F)s2)cc1`?
SUMO Mot1 rescue: 7; M18AAP inhibitor: -1; ALR H2O2 inh: -9; HIF act: 1

Results for Cc1c(N=C2NN=C(c3ccc(Cl)cc3)CS2)c(=O)n(-c2ccccc2)n1C ?
SUMO Mot1 rescue: -9; M18AAP inhibitor: 5; ALR H2O2 inh: 97*; HIF act: -1

What do the screens show for `Cc1ccc(S(=O)(=O)Nc2cc(=O)[nH]c(SCc3ccccc3Cl)n2)cc1`?
SUMO Mot1 rescue: 11; M18AAP inhibitor: -4; ALR H2O2 inh: 96*; HIF act: 0

Results for CC(=O)NCc1ccc(C(=O)CSc2nnc(C3CC3)n2C2CC2)cc1 ?
SUMO Mot1 rescue: -6; ALR H2O2 inh: 78*

Results for S=c1[nH]nc(C(c2ccccc2)C2CCCCC2)o1 (configuration not stated) ?
SUMO Mot1 rescue: -19; M18AAP inhibitor: 4; HIF act: 0

Results for COc1ccc(-c2ccc(CCC(=O)O)n2NC(=O)c2ccc(O)cc2)cc1 ?
SUMO Mot1 rescue: -7; M18AAP inhibitor: 7; ALR H2O2 inh: 98*; HIF act: 0

Results for COc1ccc(NC(=O)CSCC(=O)N(C)Cc2cccc(OC)c2OC)cc1 ?
SUMO Mot1 rescue: 41; ALR H2O2 inh: -3; HIF act: 0

How did CCN(CC(=O)Nc1cccc(S(=O)(=O)N(C)c2ccccc2)c1)Cc1cccs1 do in these assays?
SUMO Mot1 rescue: 17; ALR H2O2 inh: -14

Results for COc1ccc(NS(=O)(=O)c2cc(NC(=O)c3nc4nc(C)cc(C)n4n3)ccc2C)cc1 ?
SUMO Mot1 rescue: 3; M18AAP inhibitor: 0; ALR H2O2 inh: -6

What do the screens show for `N#Cc1c(NC(=O)CSc2ncnc3sccc23)oc(-c2ccco2)c1-c1ccco1`?
SUMO Mot1 rescue: -2; M18AAP inhibitor: 28; ALR H2O2 inh: -3; HIF act: -1

How did CCCCCc1c2c(cc(O)c1C(=O)O)OC(=O)c1c(cc(OC)cc1C(=O)CCCC)O2 do in these assays?
SUMO Mot1 rescue: -17; M18AAP inhibitor: -2; ALR H2O2 inh: 98*; HIF act: 0

How did COc1ccc(NS(=O)(=O)c2cccc(C(=O)NCC3(N(C)C)CCCCC3)c2)cc1 do in these assays?
SUMO Mot1 rescue: -3; ALR H2O2 inh: 9; HIF act: 0

What do the screens show for `CO/N=C/NC(=O)c1ccc([N+](=O)[O-])c(CS(=O)(=O)c2ccc(Cl)cc2)c1`?
SUMO Mot1 rescue: 1; M18AAP inhibitor: 3; ALR H2O2 inh: 100*; HIF act: 0

Results for O=S(=O)(Nc1cccc2c1CCCC2)c1ccc(Cl)cc1 ?
SUMO Mot1 rescue: 130; M18AAP inhibitor: 0; ALR H2O2 inh: 84*; HIF act: 0

Results for Cc1cc(Cl)ccc1OCC(O)CNCCc1ccc(S(N)(=O)=O)cc1 (configuration not stated) ?
SUMO Mot1 rescue: 309*; M18AAP inhibitor: -1; ALR H2O2 inh: -24; HIF act: -21

Results for CC1CCC(C(C)C)C(OC(=O)COC(=O)c2ccc(N)cc2)C1 (configuration not stated) ?
SUMO Mot1 rescue: 21; M18AAP inhibitor: -10; ALR H2O2 inh: -2; HIF act: 0

What do the screens show for `O=C(CNc1cccc(C(F)(F)F)c1)N/N=C/c1ccccc1C(=O)O`?
SUMO Mot1 rescue: 5; M18AAP inhibitor: 4; ALR H2O2 inh: -1; HIF act: 0

What do the screens show for `CS(=O)(=O)N1CCc2cc(-c3csc(NCC4CCCO4)n3)ccc21` (configuration not stated)?
SUMO Mot1 rescue: 2; M18AAP inhibitor: -9; ALR H2O2 inh: 3; HIF act: -1

How did Cc1nc(Cc2nnc(SCc3nc(N)nc(Nc4ccccc4C)n3)o2)cs1 do in these assays?
SUMO Mot1 rescue: 217; M18AAP inhibitor: 7; ALR H2O2 inh: -4; HIF act: -2
